Data on 38 molecules can be found in PubChem BioAssay (NCI).

Each structure is given as a SMILES string. This is part of a sample that, as a whole, favours compounds with a hit. Of some 83,000 tested, about 20% had one in any assay.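 Step 1: grow cells in 96-well plates. Step 2: add test compound at a single concentration. Step 3: incubate 48 h. Step 4: record percent growth.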 A number with no mark means an inactive call. Activity calls are given as the source filed them. Rule for the calls: active = growth percent below 10; inactive = the rest.

In this assay the test system is HL-60(TB) leukemia. As to the kind of experiment: NCI-60 one-dose screen, 48 h (100 = growth as untreated, 0 = no growth, -100 = all killed). The conditions noted are these: 10 µM unless noted.

`O=C(Cn1cc(CN2C(=O)c3ccccc3S2(=O)=O)nn1)Nc1ccc([N+](=O)[O-])cc1Cl`: the growth is 94.6%.

Turning to `O=C(NCCO)Nc1ccc(-c2nc(N3CCOCC3)c3cccn3n2)cc1`, the growth was 24.2%.

Consider `COc1cc2c(cc1[N+](=O)[O-])-c1ccc([N+](=O)[O-])cc1/C2=N\O`, for which the growth is 89.5%.

Consider `COc1ccc(C2=NN(C(=O)c3ccc(S(C)(=O)=O)cc3)C(c3ccc(OC)c(OC)c3)C2)c(OC)c1` (stereo not drawn), for which the growth is 69%.

Turning to `O=C(Nc1cccc(C(F)(F)F)c1)Nc1ccc(OCc2nnc(-c3ccccc3)o2)c(F)c1`, the growth is -4.69% (active).

For the molecule `CC1(C)CNC(=O)N1`, the growth was 101%.

Take `CC1(C)CC(=O)C2=C(C1)Oc1nc(N)c(C#N)c(N)c1C2c1ccc(F)cc1` (stereo not drawn): the growth was 107%.

As to `COc1ccc(O)c(-c2cc(-c3ccccc3)c(C#N)c(=O)[nH]2)c1`, the growth is 112%.

With `CCCCCCCCCCCCCCCCCCOc1ccc(CC(=O)OCC[N+]2(C)CCCCC2)cc1`, the growth was 83.4%.

For `Clc1ccc(Oc2ccc(Nc3ncnc4onc(-c5ccccc5)c34)cc2)c(Cl)c1`, the growth is 100%.

In the case of `COC(=O)[C@]12CC[C@@H](C)[C@H](C)[C@@H]1C1=CC[C@@H]3[C@@]4(C)CC(=O)[C@H](O)[C@@]5(C)COC(=C45)C[C@@]3(C)[C@]1(C)CC2`, the growth is -37.5% (active).

On to `CC1(C)OC(=O)C(=Cc2cccc(Br)c2)C(=O)O1`, for which the growth was 83.4%.

In the case of `CC(C)(C)c1cc(O)c(C(C)(C)C)cc1O`, the growth was 35.1%.

Consider `O=[N+]([O-])c1ccc(/C=N\Nc2ccccc2)cc1`, for which the growth is 94.6%.

Consider `COc1cc(-c2nn(-c3cccc(NC(=O)Nc4ccc(Cl)c(C(F)(F)F)c4)c3)cc2-c2ccncc2)ccc1Cl`, for which the growth was -19.8% (active).

With `c1ccc2c(c1)Oc1ccccc1C2C1c2ccccc2Oc2ccccc21`, the growth was 99.4%.

Regarding `C=C1c2c(C)nn(-c3ccc(O)cc3)c2N(C)C23C[C@@H]1C1(C)c4c(C)nn(-c5ccc(O)cc5)c4N(C)C(C)(C[C@H]12)C3` (stereo partly drawn), the growth was 4.76% (active).

Take `Cc1ccc(-c2cnc3sc(C(=O)NCCc4ccccc4)c(C)n23)cc1`: the growth was 97.9%.

For `O=[N+]([O-])c1ccc2nc3c4ccccc4c4ccccc4c3nc2c1`, the growth was 77.2%.

With `COc1cc2ncnc(Nc3cccc(Cl)c3F)c2cc1OC(=O)N1CCN(C)C[C@H]1C`, the growth is 102%.

For the molecule `COc1ccc(-c2conc2-c2ccccc2)cc1`, the growth is 15.1%.

Turning to `CC(C)[C@H]1CCC2=C3CC[C@]45OC(=O)[C@@]6(CCC(C)(C)C[C@H]64)CC[C@@]5(C)[C@]3(C)CC[C@@]21C`, the growth is 3.99% [100 µM] (active).

Consider `c1ccc(CSc2nnc3c4c5c(sc4nc(-c4cccnc4)n23)CCCCCC5)cc1`, for which the growth was 4% (active).

Turning to `CC(=O)n1cc(-c2c[nH]c3ccccc23)c(-c2ccc(Cl)cc2)n1`, the growth is 135%.

In the case of `CCCCCCCCCCCCC1CCC(=O)O1` (stereo not drawn), the growth was 88.1%.

As to `Cc1nn(-c2ccc(Br)cc2)c2nc3[nH]c(=O)[nH]c(=O)c3nc12`, the growth was 120%.

Consider `CCN(CC)CCNc1ncnc2c1cnn2-c1ccc(Cl)cc1`, for which the growth was 39.1%.

Consider `O=C1c2cccc(NCCN=Cc3cc([N+](=O)[O-])ccc3O)c2C(=O)c2c(NCCN=Cc3cc([N+](=O)[O-])ccc3O)cccc21`, for which the growth was 70.8%.

Take `C=CC(=O)NCCOc1cccc(Nc2cc(NCCCNC(=O)C3CCC3)c(Br)cn2)c1`: the growth was -55% (active).

Take `COc1ccc(-n2cnc3cc(C(=O)N4CCCCC4)ccc32)cc1`: the growth is 105%.

Turning to `CC(C)CSc1nc(N)nc2c1ncn2C1OC(CO)C(O)C1O` (stereo not drawn), the growth was 113%.

As to `O=C1Nc2cc(Cl)ccc2Oc2cc(Oc3ccccc3)ccc21`, the growth was 38.6%.

Take `Cc1cc(C)nc(NS(=O)(=O)c2ccc(Nc3ccc4c5c(n(CCCN(C)C)c(=O)c4c3)-c3ccccc3C5=O)cc2)n1`: the growth is 70.6%.

`CCn1c(C)nc([N+](=O)[O-])c1Sc1nc(N)nc2nc[nH]c12`: the growth was 50.9%.

Consider `CCCCN1CCN(c2ccc3nc(-c4ccc5nc(-c6ccc(C(F)(F)F)cc6)[nH]c5c4)[nH]c3c2)CC1`, for which the growth is -58.7% (active).

With `CN(C)C1CCC(NC2=CC(=O)C=CC2=O)CC1` (stereo not drawn), the growth is 114%.

For the molecule `Clc1ccc2c(NCCCCNc3nc(N4CCOCC4)nc4ccccc34)ccnc2c1`, the growth was -59.8% (active).

Turning to `O=C(/C=C/c1ccc(Cl)cc1)c1ccccc1`, the growth is 99.9%.
